The text below walks through data of PubChem BioAssay (NCI).

Common to all, as to assay: NCI-60 one-dose screen, 48 h (100 = growth as untreated, 0 = no growth, -100 = all killed)
Holding throughout (settings): 10 µM unless noted

For experiment [1], the system named is SR leukemia.
The subject of experiment [2] is RPMI-8226 leukemia.
Experiment [3] relates to OVCAR-8 ovarian.
The subject of experiment [4] is OVCAR-5 ovarian.
Experiment [5] has as its system OVCAR-4 ovarian.
The subject of experiment [6] is SK-OV-3 ovarian.
The test system of experiment [7] is IGROV1 ovarian.
Experiment [8] relates to OVCAR-3 ovarian.
Experiment [9] deals with HS 578T breast.
Experiment [10] deals with NCI/ADR-RES ovarian.

Values joined by “and” are separate entries in the source; they are usually repeats but may differ in a detail not shown here. Identical values can stand only once. This is part of a sample that, as a whole, favours compounds with a hit. Of some 83,000 tested, about 20% had one in any assay.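 Step 1: grow cells in 96-well plates. Step 2: add test compound at a single concentration. Step 3: incubate 48 h. Step 4: record percent growth.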 Where a structure was tested more than once in an assay, its records may differ in their call. Active and inactive are the calls of the source. How the source made its calls: active means growth percent below 10; inactive means the rest.

Take `Oc1c(Cl)cc(Cl)cc1Sc1cc(Cl)cc(Cl)c1O`: the growth was 42.1% (inactive) and 77.1% (inactive) and 107% (inactive) in [1]; 11.8% (inactive) and -29% (active) and 41.3% (inactive) in [2]; 31.7% (inactive) and 2.65% (active) and 71.7% (inactive) in experiment [3]; 49.9% (inactive) and 102% (inactive) in experiment [4]; 78.1% (inactive) and 38.2% (inactive) and 93.3% (inactive) in experiment [5]; 74.6% (inactive) and 96.4% (inactive) in [6]. In addition, the growth in [7] is 56.5% (inactive) and 33.3% (inactive) and 73.7% (inactive); in [8], 47.1% (inactive) and 11.6% (inactive) and 76.5% (inactive); in [9], 47.9% (inactive) and 53.5% (inactive) and 78.2% (inactive); in [10], 15.8% (inactive) and 10.8% (inactive) and 82.7% (inactive).
`CCN(CC)CCOc1ccc(/C=N/Nc2nc3c([nH]2)c(=O)n(C)c(=O)n3C)cc1`: the growth in experiment [1] was 102% (inactive) and 96.8% (inactive); in [2], 90.7% (inactive) and 108% (inactive); in experiment [3] it was 107% (inactive) and 104% (inactive); in [4], 117% (inactive) and 89.7% (inactive); in [5], 107% (inactive) and 105% (inactive); in [7], 110% (inactive) and 91.2% (inactive). Moreover, the growth was 114% (inactive) and 94.8% (inactive) in experiment [8]; 106% (inactive) and 105% (inactive) in [9]; 118% (inactive) and 106% (inactive) in [10].
Regarding `CCCCCCCCCCCCOc1ccccc1C=O`, the growth in experiment [1] was 84.9% (inactive); in experiment [2] it was 96.4% (inactive); in [3] it was 94.6% (inactive); in experiment [4] it was 101% (inactive); in experiment [5], 86.5% (inactive); in experiment [6] it was 95.7% (inactive). Also, the growth in experiment [7] was 112% (inactive); in experiment [8], 108% (inactive); in experiment [9] it was 97% (inactive); in [10], 102% (inactive).
With `CC1=C(/C=C/C(C)=C/C=C/C(C)=C/C=N/NC(=S)NC(=S)N/N=C/C=C(C)/C=C/C=C(C)/C=C/C2=C(C)CCCC2(C)C)C(C)(C)CCC1`, the growth in experiment [1] was 23.6% (inactive) and 1.02% (active); in [2] it was -2.02% (active) and -32.7% (active); in experiment [3] it was -12.5% (active) and -74.8% (active); in [4], -48.3% (active) and -77.7% (active); in experiment [5], 17% (inactive) and -0.538% (active); in experiment [6], 57.5% (inactive). The growth in experiment [7] was -34.8% (active) and -39.5% (active); in experiment [8] it was -74.5% (active) and -99.4% (active); in [10], -34% (active) and -58.9% (active).
As for `CCOC(=O)c1sc(N)nc1-c1ccccc1`, the growth in experiment [1] is 90.2% (inactive); in experiment [2], 99.1% (inactive); in experiment [3], 108% (inactive); in experiment [4], 90.9% (inactive); in experiment [5], 106% (inactive); in [7] it was 101% (inactive). Besides, the growth in experiment [8] was 108% (inactive); in experiment [9] it was 106% (inactive); in [10] it was 104% (inactive).
Take `Cc1ncsc1CCO`: the growth was 104% (inactive) and 111% (inactive) in [1]; 106% (inactive) and 122% (inactive) in experiment [2]; 104% (inactive) and 97% (inactive) in experiment [3]; 103% (inactive) in experiment [4]; 120% (inactive) and 116% (inactive) in [5]; 101% (inactive) and 110% (inactive) in experiment [6]. Besides, the growth is 124% (inactive) and 107% (inactive) in experiment [7]; 124% (inactive) and 93.9% (inactive) in experiment [8]; 110% (inactive) and 101% (inactive) in [9]; 108% (inactive) and 102% (inactive) in experiment [10].
For `CCN(CC)CCNc1ccc(C)c2sc3ccccc3c(=O)c12` (tested in a mixture with another compound), the growth in experiment [1] was 8.47% (active) and 20% (inactive); in experiment [2], 10.1% (inactive) and -9.01% (active); in experiment [3], 23.7% (inactive) and 32.3% (inactive); in [4], 48.8% (inactive) and 51.6% (inactive); in experiment [5], 40.7% (inactive) and 53.3% (inactive); in [7] it was -29.6% (active) and 3.62% (active). For the same compound, the growth in [8] is 58.9% (inactive) and 62.8% (inactive); in [9], 122% (inactive) and 81.6% (inactive); in experiment [10] it was 43.1% (inactive) and 43% (inactive).
Turning to `O=C(/C=C\c1ccnc2ccccc12)c1ccc([N+](=O)[O-])cc1`, the growth in [1] is 6.51% (active); in [2], 31.1% (inactive) and -26.4% (active); in experiment [3], 99.1% (inactive) and 73.5% (inactive); in experiment [4] it was 89.4% (inactive) and 96.3% (inactive); in [5], 85.3% (inactive) and 63.1% (inactive); in [6], 95% (inactive) and 89.6% (inactive). The growth is 108% (inactive) and 92.9% (inactive) in [7]; 100% (inactive) and 87.8% (inactive) in experiment [8]; 107% (inactive) and 88.6% (inactive) in experiment [9]; 81.6% (inactive) and 67.4% (inactive) in [10].
On to `CCOc1ccc2c(S(=O)(=O)O)cccc2c1[N+](=O)[O-]`, for which the growth in experiment [1] is 100% (inactive) and 94.2% (inactive); in [2], 98.1% (inactive) and 95.9% (inactive); in experiment [3], 104% (inactive) and 97.6% (inactive); in [4], 102% (inactive) and 112% (inactive); in experiment [5] it was 123% (inactive) and 109% (inactive); in experiment [7] it was 96.3% (inactive) and 114% (inactive). The growth was 107% (inactive) and 112% (inactive) in experiment [8]; 102% (inactive) and 94.5% (inactive) in [9]; 103% (inactive) and 106% (inactive) in experiment [10].
In the case of `CNC(=O)c1cccc(-c2ccc3c(N4CCOC[C@@H]4C)nc(N4CCOC[C@@H]4C)nc3n2)c1`, the growth is 9.14% (active) and 1.3% (active) in experiment [1]; 3.4% (active) and 4.33% (active) in [2]; -4.37% (active) and -7.81% (active) in experiment [3]; 8.26% (active) and -3.61% (active) in experiment [4]; -17.7% (active) and -18.2% (active) in experiment [5]; -16.6% (active) and -36.1% (active) in [7]. In addition, the growth in experiment [8] is 4.95% (active) and 11.5% (inactive); in experiment [9], -31.1% (active); in experiment [10], 1.66% (active) and -15.6% (active).
For `Cn1c(=O)n(-c2ccc(C(C)(C)C#N)cc2)c2c3cc(-c4cnc5ccccc5c4)ccc3ncc21`, the growth is 2.04% (active) and -5.13% (active) in [1]; 8.42% (active) in experiment [2]; 1.15% (active) and -10.2% (active) in [3]; 10.4% (inactive) and 19.4% (inactive) in experiment [4]; -5.93% (active) and 0.981% (active) in experiment [5]; -28.9% (active) and -13% (active) in experiment [6]. In addition, the growth in experiment [7] was -12.3% (active) and -27.9% (active); in experiment [8], 13.7% (inactive) and -10.6% (active); in experiment [10], 1.89% (active) and -0.868% (active).
For the compound `CCC(C)C1(C2CCCC2)NC(=O)NC1=O` (configuration not stated), the growth in [1] is 92% (inactive); in [2], 93.9% (inactive) and 106% (inactive); in experiment [3] it was 108% (inactive) and 99.9% (inactive); in [4] it was 111% (inactive) and 105% (inactive); in experiment [5], 102% (inactive); in experiment [6], 99.7% (inactive) and 109% (inactive). The growth in [7] was 117% (inactive) and 119% (inactive); in [8], 106% (inactive) and 115% (inactive); in experiment [9] it was 107% (inactive) and 103% (inactive); in experiment [10] it was 109% (inactive) and 104% (inactive).
On to `Nc1nc(SC/C=C/CCl)c2[nH]cnc2n1`, for which the growth in experiment [1] is 77.5% (inactive); in [2], 100% (inactive); in experiment [3] it was 103% (inactive) and 97.6% (inactive); in [4] it was 109% (inactive) and 101% (inactive); in experiment [5], 116% (inactive) and 100% (inactive); in [6], 99.4% (inactive) and 112% (inactive). Further, the growth was 114% (inactive) and 97.3% (inactive) in experiment [7]; 117% (inactive) and 120% (inactive) in [8]; 112% (inactive) and 125% (inactive) in experiment [9]; 103% (inactive) and 106% (inactive) in experiment [10].
With `NC(=S)NS(=O)(=O)c1ccc(N)cc1`, the growth in [1] is 96.5% (inactive); in experiment [2] it was 110% (inactive); in [3], 99.4% (inactive); in experiment [4], 106% (inactive); in experiment [5], 113% (inactive); in experiment [7], 107% (inactive). For the same compound, the results for the growth in [8], in [9] and in experiment [10] were 123% (inactive), 101% (inactive) and 104% (inactive), respectively.
On to `CN(C)c1ccc2nc3ccc(=[N+](C)C)cc-3sc2c1`, for which the growth is 29.2% (inactive) and 39.6% (inactive) and 51.5% (inactive) in experiment [1]; 40.4% (inactive) and 34.1% (inactive) and 40.2% (inactive) in [2]; 3.76% (active) and 0.437% (active) and 8.05% (active) in experiment [3]; 17.7% (inactive) and 14.5% (inactive) and 30.6% (inactive) in experiment [4]; 8.61% (active) and -18% (active) and 10.4% (inactive) in experiment [5]; 41.4% (inactive) and 60% (inactive) and 73.2% (inactive) in [6]. Also, the growth in experiment [7] is 9.73% (active) and 1.01% (active) and 43.1% (inactive); in experiment [8] it was 0.379% (active) and -3.68% (active) and 10.2% (inactive); in [9], 49.8% (inactive) and 111% (inactive); in [10], 12.1% (inactive) and 10.9% (inactive) and 13.9% (inactive).
On to `CNC(=O)c1ccc(C)c(-n2c(C)cc(OCc3ccc(F)cc3F)c(Br)c2=O)c1`, for which the growth in [1] was 64.9% (inactive) and 85.9% (inactive); in experiment [2], 48.2% (inactive) and 74% (inactive); in experiment [3] it was 70.3% (inactive) and 86.8% (inactive); in experiment [4], 77.1% (inactive) and 86.2% (inactive); in experiment [5], 73.7% (inactive) and 84.9% (inactive); in [6], 76.4% (inactive) and 91.3% (inactive). The growth in experiment [7] was 84.6% (inactive) and 92% (inactive); in experiment [8] it was 85.1% (inactive) and 101% (inactive); in experiment [9], 103% (inactive); in experiment [10] it was 80.5% (inactive) and 80.7% (inactive).
